Laboratory results as given in PubChem BioAssay (NCATS).
Records with an inconclusive call do not appear. Activity calls are given as the source filed them. The call rests on the fitted dose curve; in most records, active means well fitted curve in the direction sought with a large enough effect; inconclusive means small, poorly fitted or top-dose-only effect, or another doubt; inactive means no such curve, though single readings can be large; an effect the other way counts as inactive or inconclusive.

Legend:
NIH3T3 = assay: qHTS assay to identify novel small-molecules to repurpose for Merkel cell carcinoma treatment (AID 1296009); settings: MCC and control cell lines, CellTiter-Glo viability, 72 h; at 44.8 µM (top of the series) unless noted; further: nearly all actives have a fitted effect of over 60% in size
Method in brief: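 CellTiter-Glo luminescence after 72 hr compound exposure at 37 degree celsius gave cell viability. Libraries NPC and MIPE were run as 8- and 11-point dose responses; RLUs normalized to DMSO (negative) and no-cell (cytotoxicity) controls.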

C33A = assay: Primary qHTS to identify gynecologic anti-cancer compounds using libraries of approved drugs and bioactive compounds (AID 1345084); settings: Gynecologic cancer cell panel viability, ATPlite luminescence, 48 h; series mostly up to 57.5 µM; further: nearly all actives have a fitted effect of over 55% in size
Method in brief: (§1)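 Cell viability after 48 h drug treatment, ATPlite luminescence readout; five doses.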

CASKI = assay: as above; settings: Gynecologic cancer cell panel viability, ATPlite luminescence, 48 h; series mostly up to 57.5 µM
Method in brief: as §1

Es-2 = assay: as above; settings: Gynecologic cancer cell panel viability, ATPlite luminescence, 48 h; series mostly up to 57.5 µM
Method in brief: as §1

HeLa = assay: as above; settings: Gynecologic cancer cell panel viability, ATPlite luminescence, 48 h; series mostly up to 57.5 µM
Method in brief: as §1

Hek293T = assay: as above; settings: Gynecologic cancer cell panel viability, ATPlite luminescence, 48 h, control line for the selectivity index; series mostly up to 57.5 µM
Method in brief: as §1

JEG-3 = assay: as above; settings: Gynecologic cancer cell panel viability, ATPlite luminescence, 48 h; series mostly up to 57.5 µM
Method in brief: as §1

CAOV3 = assay: as above; settings: Gynecologic cancer cell panel viability, ATPlite luminescence, 48 h; series mostly up to 57.5 µM
Method in brief: as §1

Measured: Potency

C/C=C/C1OC2=C(C(=O)OC2(C)O)C(O)C1O (stereo not given)
inactive: NIH3T3 | C33A | CASKI | Es-2 | HeLa | Hek293T | JEG-3

O=C(O)CCc1cc2ccoc2cc1O[C@@H]1O[C@H](CO)[C@@H](O)[C@H](O)[C@H]1O
inactive: NIH3T3 | C33A | CAOV3 | Es-2 | HeLa | Hek293T | JEG-3

FC(F)(F)c1nnc2c(Sc3ccccc3)nc3ccc(Cl)cc3n12
inactive: NIH3T3 | C33A | CASKI | HeLa | Hek293T | JEG-3

O=C(Cc1ccc(Cl)cc1)Nc1cnccc1C(=O)O
inactive: NIH3T3 | CAOV3 | CASKI | Es-2 | HeLa | Hek293T | JEG-3

COc1cc2nc(=NC(=O)c3cccnc3)n3c(c2cc1OC)NCC3
inactive: NIH3T3 | C33A | CASKI | Es-2 | HeLa | Hek293T | JEG-3

COc1ccc(C(=O)NCc2cc(C(C)C)no2)cc1OC1CCN(C)CC1
inactive: C33A | CAOV3 | CASKI | Es-2 | HeLa | Hek293T | JEG-3

C/C(=C\CC/C(C)=C/CC[C@]1(C)CCc2cc(O)cc(C)c2O1)CC/C=C(\C)C(=O)O
inactive: C33A | CAOV3 | CASKI | Es-2 | HeLa | Hek293T | JEG-3

CC(=O)Nc1cccc2c1c(Sc1ccc(Cl)cc1)c(C)n2CC(=O)O
inactive: NIH3T3 | Es-2 | JEG-3

CC1(C)CC[C@]2(C(=O)O)CC[C@]3(C)C(=CCC4[C@@]5(C)C[C@@H](O)[C@H](O)[C@](C)(CO)C5CC[C@]43C)[C@@H]2[C@@H]1O (stereo not given in full)
inactive: CASKI | Hek293T

C=C1C2CCC3C(CCC4[C@@]3(C)CCC[C@@]4(C)C(=O)O)(C2)[C@@H]1OC(=O)/C(C)=C\C (stereo not given in full)
inactive: NIH3T3 inactive [at 17.4 µM] | C33A | CAOV3 | CASKI | JEG-3

CCC/C=C1\OC(=O)C2=C1CCC(O)C2O (stereo not given)
inactive: C33A | CAOV3 | CASKI | Es-2 | HeLa | Hek293T | JEG-3
